PubChem BioAssay AID1159580 (chemical genetic matrix, 2015)
“And” between values parts separate entries of the source, which are not always exact repeats. Identical values can stand only once. Hit rate of the full screen: of about 5,500 compounds, about 2,000 (36%) were called active. About 18% were inconclusive and are not listed. Cut-off read from the data, not from the text of the source: active = normalized growth mostly below about 0.91 (no sharp cut-off); inconclusive = no clear call, values can overlap the other calls; inactive = mostly above about 0.92. The list shows a part of the results.

Test: chemical genetic growth profiling, strain panel (AID 1159580);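 note: tested at 20 µM; growth read once vehicle control cultures reached saturation at 30 °C; 1 = growth at the plate median or of vehicle wells; lower values mean less growth of the strain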
Details: S. cerevisiae deletion strains, growth OD

Measured: normalized growth

C[C@]12C=CC(=O)C=C1CCC1C2C(=O)C[C@@]2(C)C1CC[C@]2(O)C(=O)CO (stereo not given in full)
inactive: locus YAL013W, strain DEP1, stronger effect = lower value 0.992 | locus YAL021C, strain ccr4, stronger effect = lower value 1.03 | locus YAL026C, strain drs2, stronger effect = lower value 1.02 | locus YAL030W, strain snc1, stronger effect = lower value 0.997 | locus YBL061C, strain skt5, stronger effect = lower value 0.992 | locus YBR009C, strain hhf1, stronger effect = lower value 1.01 | locus YBR021W, strain FUR4, stronger effect = lower value 0.985 | locus YBR023C, strain chs3, stronger effect = lower value 1.01 | locus YBR171W, strain sec66, stronger effect = lower value 0.979 | locus YBR229C, strain ROT2, stronger effect = lower value 0.954 | locus YBR231C, strain swc5, stronger effect = lower value 1.01 | locus YBR279W, strain paf1, stronger effect = lower value 1 | locus YCL011C, strain gbp2, stronger effect = lower value 1 | locus YCL016C, strain dcc1, stronger effect = lower value 1.01 | locus YCL029C, strain bik1, stronger effect = lower value 0.978 | locus YCL061C, strain MRC1, stronger effect = lower value 1 | locus YCL069W, strain vba3, stronger effect = lower value 0.996 | locus YCR088W, strain abp1, stronger effect = lower value 0.989 | locus YDL005C, strain med2, stronger effect = lower value 0.981 | locus YDL035C, strain GPR1, stronger effect = lower value 0.981 | locus YDL040C, strain nat1, stronger effect = lower value 0.995 | locus YDL074C, strain BRE1, stronger effect = lower value 0.965 | locus YDL101C, strain DUN1, stronger effect = lower value 0.985 | locus YDL134C, strain PPH21, stronger effect = lower value 0.992 | locus YDL185W, strain tfp1, stronger effect = lower value 0.983 | locus YDL192W, strain arf1, stronger effect = lower value 0.997 | locus YDR001C, strain nth1, stronger effect = lower value 1 | locus YDR069C, strain doa4, stronger effect = lower value 0.98 | locus YDR101C, strain arx1, stronger effect = lower value 0.991 | locus YDR137W, strain rgp1, stronger effect = lower value 1.01 | locus YDR150W, strain NUM1, stronger effect = lower value 0.987 | locus YDR159W, strain sac3, stronger effect = lower value 1.01 | locus YDR162C, strain NBP2, stronger effect = lower value 0.992 | locus YDR195W, strain ref2 0.916 | locus YDR297W, strain sur2, stronger effect = lower value 0.989 | locus YDR318W, strain mcm21, stronger effect = lower value 0.996 | locus YDR334W, strain swr1, stronger effect = lower value 0.999 | locus YDR335W, strain msn5, stronger effect = lower value 0.997 | locus YDR388W, stronger effect = lower value 0.986 | locus YDR392W, strain spt3, stronger effect = lower value 1.05 | locus YDR502C, strain sam2, stronger effect = lower value 0.989 | locus YEL003W, strain gim4, stronger effect = lower value 1 | locus YEL037C, strain rad23, stronger effect = lower value 0.996 | locus YEL061C, strain CIN8 (second series), stronger effect = lower value 0.997 | locus YEL061C, strain CIN8, stronger effect = lower value 0.985 | locus YER015W, strain faa2, stronger effect = lower value 0.996 | locus YER016W, strain bim1, stronger effect = lower value 1.01 | locus YER110C, stronger effect = lower value 0.966 | locus YER111C, strain swi4, stronger effect = lower value 0.981 | locus YER155C, strain BEM2 (second series), stronger effect = lower value 0.973 | locus YER155C, strain BEM2, stronger effect = lower value 1 | locus YER167W, strain BCK2, stronger effect = lower value 0.991 | locus YFR010W, strain ubp6, stronger effect = lower value 0.984 | locus YGL078C, strain dbp3, stronger effect = lower value 0.984 | locus YGL086W, strain mad1, stronger effect = lower value 0.995 | locus YGL167C, strain pmr1, stronger effect = lower value 0.991 | locus YGL173C, strain kem1, stronger effect = lower value 0.994 | locus YGL227W, strain vid30, stronger effect = lower value 0.999 | locus YGL240W, strain doc1, stronger effect = lower value 0.978 | locus YGL248W, strain PDE1, stronger effect = lower value 0.978 | locus YGL253W, strain hxk2, stronger effect = lower value 0.992 | locus YGR078C, strain PAC10, stronger effect = lower value 0.988 | locus YGR135W, strain pre9, stronger effect = lower value 0.997 | locus YGR252W, strain gcn5, stronger effect = lower value 0.95 | locus YHR013C, strain ard1, stronger effect = lower value 0.999 | locus YHR027C, strain rpn1, stronger effect = lower value 1 | locus YHR030C, strain SLT2, stronger effect = lower value 0.997 and 1.02 | locus YHR079C, strain IRE1 (second series), stronger effect = lower value 0.998 | locus YHR079C, strain IRE1, stronger effect = lower value 1.05 | locus YHR094C, strain hxt1, stronger effect = lower value 0.988 | locus YHR129C, strain ARP1, stronger effect = lower value 0.963 | locus YHR142W, strain chs7, stronger effect = lower value 0.972 | locus YHR200W, strain rpn10, stronger effect = lower value 0.986 | locus YIL066C, strain RNR3, stronger effect = lower value 0.98 | locus YIL073C, strain SPO22, stronger effect = lower value 1.01 | locus YIL125W, strain kgd1, stronger effect = lower value 0.993 | locus YIR030C, strain dcg1, stronger effect = lower value 0.987 | locus YJL092W, strain hpr5, stronger effect = lower value 1 | locus YJL095W, strain BCK1 (second series), stronger effect = lower value 1.01 | locus YJL095W, strain BCK1, stronger effect = lower value 0.982 and 1.03 | locus YJL115W, strain asf1, stronger effect = lower value 0.988 | locus YJL129C, strain trk1, stronger effect = lower value 0.978 | locus YJL134W, strain LCB3, stronger effect = lower value 0.995 | locus YJL154C, strain vps35, stronger effect = lower value 1 | locus YJL164C, strain tpk1, stronger effect = lower value 1.02 | locus YJL166W, strain qcr8, stronger effect = lower value 0.976 | locus YJL168C, strain set2, stronger effect = lower value 0.992 | locus YJL187C, strain SWE1 (second series), stronger effect = lower value 0.984 | locus YJR043C, strain POL32, stronger effect = lower value 1 | locus YJR066W, strain TOR1, stronger effect = lower value 0.976
